Growth data for 27 compounds are collected here from PubChem BioAssay (NCI).

About 83,000 compounds went through this panel and 20% of them were active in at least one assay; those are over-represented in the sample as a whole.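 Treatment: one concentration, 48 hours, 96-well format. Scoring: percent growth, with anything below 10 considered active.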 A number with no mark means an inactive call. Active and inactive are the calls of the source.

Test in all cases: NCI-60 one-dose screen, 48 h (100 = growth as untreated, 0 = no growth, -100 = all killed)
What all share (conditions): 10 µM unless noted

The subject of test [1] is DU-145 prostate.
In test [2] the test system is K-562 leukemia.
Test [3] concerns MALME-3M melanoma.
The test system of test [4] is MDA-MB-231 breast.
The test system of test [5] is RXF 393 renal.
The test system of test [6] is SF-268 CNS.
Test [7] relates to SF-295 CNS.
Test [8] deals with SF-539 CNS.
Test [9] has as its system UACC-257 melanoma.
In test [10] the test system is M14 melanoma.

For `C[C@@H]1N=C(c2ccc3ccccc3n2)Nc2nc3ccccn3c2C1=O`, the growth was 107% in test [1]; 102% in test [2]; 92.4% in [3]; 79.4% in [4]; 119% in test [5]; 101% in test [6]. For the same compound, the growth in test [7] is 90.4%; in test [8], 86.7%; in test [9] it was 117%; in test [10], 105%.

Regarding `CCOP(=O)(OCC)C1CP(=O)(c2ccccc2)CC(C)=C1Cl` (stereo not given), the growth in test [1] is 104%; in test [2], 93.4%; in test [3] it was 90.9%; in test [4], 95%; in test [5], 78.1%; in test [6] it was 104%. Besides, the growth in [7] was 96.7%; in [8], 104%; in [9], 92.2%; in test [10], 63.2%.

Regarding `Cc1cccc(Cc2cnc(NC(=O)c3ccc4nnsc4c3)s2)c1`, the growth in test [1] is 74%; in [2], 39.4%; in test [3] it was 95.3%; in [4], 111%; in test [5], 97.5%; in test [6], 89.9%. Also, the growth in test [7] was 93.7%; in test [8], 91%; in test [9], 95.4%; in test [10], 64.6%.

As for `c1ccc2c(c1)nc(CN1CCOCC1)n1cc(N3CCCC3)nc21`, the growth was 106% in [1]; 67.8% in test [2]; 96.9% in [3]; 104% in test [4]; 95% in [5]; 110% in test [6]. Further, the growth in test [7] is 112%; in test [8], 91.5%; in test [9], 99.1%; in test [10] it was 107%.

`O=C1CCC2=C3C4CCCCC4C(=O)C4CCCC(OC2C1)C34` (stereo not given): the growth in [1] was 0.534% (active); in test [2], 5.63% (active); in test [3], -33% (active); in test [4], 28%; in [5], -80.8% (active); in test [6], 3.25% (active). For the same compound, the growth was 33.4% in test [7], 4.64% (active) in test [8], 28.8% in [9] and 0.565% (active) in test [10].

Turning to `O=C(Nc1ccccc1)Nc1cccc(Oc2nnc(Cl)c3ccccc23)c1`, the growth in test [1] is 39%; in test [2], 51.6%; in test [3], -29.6% (active); in test [4], 32.1%; in [5] it was -3.63% (active); in test [6], 25.9%. Besides, the growth in test [7] was 31.2%; in [8], -22% (active); in test [9] it was 22%; in test [10], 46.3%.

In the case of `COC(=O)[C@H](CSC)N(C)C(=O)[C@@H]1CSSC[C@@H](NC(=O)c2nc3ccccc3cc2O)C(=O)NCC(=O)N1C`, the growth in [1] was 77.6%; in test [2] it was 48.8%; in test [3] it was 96.7%; in [4], 81.3%; in test [5] it was 101%; in test [6] it was 79.2%. The growth was 114% in test [7], 87.2% in test [8], 76.1% in [9] and 46.2% in test [10].

Regarding `N#Cc1c2c(nn(-c3ccccc3)c1=O)C(O)=C([N+](=O)[O-])C(c1ccccc1)C2` (stereo not given), the growth in [1] is 26.2%; in test [2], 41%; in [3], 86.1%; in [4], 71.1%; in test [5] it was 49.7%; in test [6], 88%. Besides, the growth was 98.9% in [7], 83% in test [8], 87.7% in test [9] and 86.1% in test [10].

Turning to `CCSC1=NC2C(N(CC)C(=O)N2CC)N1/N=C/C=C/c1ccccc1[N+](=O)[O-]` (stereo not given), the growth in test [1] is 5.79% (active); in [2], 10.4%; in [3] it was 36.2%; in [4] it was -1.7% (active); in [5], 41.5%; in [6], 45.2%. Also, the growth in [7] was 8.87% (active); in test [8], -26.3% (active); in [9], 61.1%; in test [10] it was 6.53% (active).

In the case of `COc1ccc(Nc2nnc(SCc3ccccc3F)s2)cc1`, the growth in test [1] was 111%; in [2], 92.4%; in [3] it was 119%; in test [4] it was 98.4%; in test [5], 101%; in test [6], 103%. The growth in test [7] is 97.7%; in test [8], 104%; in test [9], 106%; in test [10], 108%.

For `COc1cc(/C=C2\C(=O)ON=C2C)cc(OC)c1OC`, the growth in test [1] was 108%; in test [2], 95%; in test [3] it was 102%; in test [4] it was 98.3%; in [5], 114%; in test [6], 95.7%. Also, the growth in test [7] was 100%; in test [8] it was 94.7%; in test [9], 103%; in test [10], 96%.

On to `CC1O[C@@H](OC2[C@H](OC(=O)/C=C/c3ccc(O)c(O)c3)C(COC3O[C@H](C)C(O)C(O)[C@@H]3O)O[C@@H](OCCc3ccc(O)c(O)c3)[C@H]2O)[C@@H](O)C(O)[C@H]1O` (stereo not given in full), for which the growth in test [1] is 106%; in [2], 105%; in test [3], 88.1%; in [4], 108%; in test [5] it was 125%; in test [6], 103%. The growth is 103% in test [7], 94.2% in test [8], 80.8% in test [9] and 97.1% in test [10].

With `O=C(CCCCCCN1CC(=O)N2[C@@H](c3ccccc3Cl)c3[nH]c4ccccc4c3C[C@H]2C1=O)NO`, the growth is 77.2% in test [1]; 25.7% in test [2]; 21.9% in [3]; 63.1% in test [4]; 61.3% in test [5]; 89.9% in test [6]. For the same compound, the growth in test [7] was 80.3%; in test [8], 60%; in test [9] it was 51.7%; in test [10], 49.3%.

For `Cc1c(C(=O)N[C@@H](Cc2ccccc2)C(=O)C(=O)NCCc2ccccc2)[nH]c2ccccc2c1=O`, the growth in [1] was 101%; in [2], 91.7%; in test [3], 103%; in test [4], 97.7%; in test [5], 112%; in [6] it was 98.6%. The growth was 103% in test [7], 102% in test [8], 101% in test [9] and 110% in [10].

As to `CN(c1ccccc1)c1ccc2c(c1)OCCC21CC1Nc1cnccc1C(=O)O` (stereo not given), the growth in test [1] was 88.8%; in [2] it was 41.2%; in test [3], 67.5%; in test [4] it was 72.8%; in test [5], 76.4%; in test [6], 60.2%. Besides, the growth in [7] is 44.2%; in test [8], 52.7%; in test [9] it was 77.5%; in test [10], 81.2%.

Take `Cc1c(C(=O)NC(Cc2ccccc2)C(O)C(=O)NCc2ccc(F)cc2)[nH]c2ccccc2c1=O` (stereo not given): the growth in [1] was 109%; in test [2], 94.2%; in [3], 111%; in [4], 102%; in [5] it was 114%; in test [6], 104%. For the same compound, the growth was 103% in test [7], 108% in test [8], 103% in [9] and 109% in [10].

In the case of `CC(=O)c1ccc(NCC(=O)Nc2ccccn2)cc1`, the growth in [1] is 107%; in test [2], 95.6%; in [3], 97.6%; in test [4] it was 94.1%; in test [5], 117%; in test [6], 97.1%. In addition, the growth is 109% in [7], 106% in [8], 106% in test [9] and 106% in test [10].

In the case of `O=[N+]([O-])c1ccc(C2CC(c3ccccc3)=Nc3ccccc3S2)cc1` (stereo not given), the growth in test [1] is 107%; in test [2] it was 32.4%; in test [3], 107%; in test [4] it was 101%; in test [5] it was 116%; in [6] it was 98%. The growth in test [7] was 119%; in test [8], 101%; in [9], 108%; in test [10], 104%.

Turning to `CNC(=O)c1cc(Oc2cccc3nc(Nc4ccc(F)c(Cl)c4)ccc23)ccn1`, the growth in [1] is 93.2%; in [2], 26%; in [3] it was 40.2%; in test [4], 62.7%; in test [5] it was 75.3%; in test [6], 54.5%. Further, the growth in [7] was 87%; in test [8], 55.9%; in test [9], 40%; in [10], 51.8%.

With `CC(C)CCC[C@@H](C)[C@H]1CC[C@H]2[C@@H](Nc3ccc(O)cc3)CCC[C@]12C`, the growth in test [1] is 96.5%; in [2], 105%; in test [3] it was 133%; in test [4], 109%; in [5] it was 70.6%; in test [6], 80.2%. Further, the growth in test [7] is 98.5%; in test [8] it was 17.5%; in test [9], 42.2%; in test [10], 102%.

Turning to `Cc1ccc(-n2nc3c(c(C#N)c2=O)CC(c2ccccc2Cl)C([N+](=O)[O-])=C3O)cc1` (stereo not given), the growth was 107% in test [1]; 81.7% in test [2]; 101% in test [3]; 82.4% in test [4]; 101% in test [5]; 90% in [6]. Also, the growth is 101% in test [7], 99.8% in test [8], 102% in test [9] and 99.6% in [10].

Turning to `N=C(N)c1ccc(-c2ccc(-c3cncc4ccccc34)s2)s1`, the growth is -90% (active) in test [1]; -59.4% (active) in [2]; -59.1% (active) in test [3]; -72.3% (active) in [4]; -74.9% (active) in [5]; -71.5% (active) in test [6]. For the same compound, the growth in test [7] was -81.3% (active); in test [8], -77.6% (active); in test [9], 123%; in [10], -76.8% (active).

For `Cc1nn(-c2ccccc2)c(Cl)c1/C=C(/NC(=O)c1ccccc1)c1nc2ccccc2[nH]1`, the growth in [1] is 117%; in test [2] it was 88.4%; in test [3], 48.9%; in [4] it was 85.5%; in test [5] it was 119%; in [6] it was 104%. Moreover, the growth in [7] was 92.9%; in test [8] it was 110%; in [9], 90.1%; in [10] it was 70%.

Regarding `CCCCCCCCCCCC(c1ccccc1)[N+](C)(C)C` (stereo not given), the growth in test [1] was 39.8%; in [2], 19%; in test [3] it was 5.27% (active); in test [4] it was 21.1%; in [5] it was -61% (active); in test [6], 13.2%. Moreover, the growth in [7] was 55.1%; in test [8], 15.8%; in test [9], 20%; in test [10] it was 11.2%.

As for `CCCCC1CCCCN1C(=O)OCC` (stereo not given), the growth in test [1] was 108%; in [2] it was 107%; in [3] it was 108%; in [4], 107%; in test [5], 152%; in test [6], 106%. The growth was 127% in test [7], 99.7% in test [8], 108% in [9] and 101% in test [10].

With `O=C(Nc1ccccc1Cl)Oc1ccc(-c2ccccc2)cc1`, the growth in [1] is 120%; in test [2], 110%; in [3], 122%; in test [4] it was 107%; in test [5], 109%; in test [6], 119%. Also, the growth in [7] was 114%; in test [8], 95.1%; in [9], 111%; in test [10] it was 107%.

For `COc1cccc(-c2nn(-c3ccccc3)cc2-c2ccnc(NCCCNC(=O)c3ccc(F)cc3)c2)c1`, the growth was 65.5% in test [1]; 16.9% in [2]; 48.2% in [3]; 51.3% in test [4]; 56.3% in [5]; 53.7% in test [6]. The growth in [7] is 36.5%; in [8] it was 68.3%; in test [9], 42.3%; in [10], 20.3%.
